# Screening results from PubChem BioAssay.
# CF NFkB block – blocks PAF-induced NF-kB reporter in cystic fibrosis cells; 0.86% of 360,000 active; KKLEB NF-kB-GFP reporter, GFP fluorescence overnight; inhibition, % at 5 µM;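 active means at least 50% inhibition at 5 µM, scaled per plate between neutral and stimulator controls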;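 further: PAF is a Pseudomonas aeruginosa culture filtrate used as stimulus; plate controls were PAF-stimulated DMSO wells for no effect and unstimulated DMSO wells for full effect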
# EWS-Fli inh – EWS/Fli transcriptional activity inhibition; 0.67% of 350,000 active; inhibition, % at 12.6 µM; A673 NR0B1-luciferase reporter, viability-normalised;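 active means mean inhibition of at least 50% after viability correction, with every replicate also passing that limit; inconclusive means mean reaches 50% but only one of two replicates passes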;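 further: firefly luciferase signal divided by Alamar Blue viability fluorescence both relative to DMSO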
# TWEAK-Fn14 inh – blocks TWEAK-Fn14 interaction in a reporter cell assay; 2% of 360,000 active; inhibition, % at 10 µM; TWEAK-stimulated Fn14 reporter cells, luciferase luminescence, 8 h; in the data active means inhibition above about 50%
# KKLEB cytotox – counter-screen for CF NF-kB inhibitors: cytotoxicity. activity change (cytotoxicity), % at 5 µM. AID 602141. KKLEB CF airway cells viability, ATPlite luminescence, overnight; active compounds read low; cells stimulated with P. aeruginosa culture filtrate. 0.36% of 360,000 active;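 active means corrected activity change at or below -50% at 5 µM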
# LGR2 antag – blocks bursicon-induced cAMP signaling via Drosophila LGR2; HEK293 LGR2, CRE-luciferase, bursicon-stimulated, 4 h; inhibition, % at 9.99 µM; 0.35% of 380,000 active; AID 720647;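 active means drop in luminescence signal, shown as inhibition above about 50% in the replicate tests, limit read from the data, passing the limit was not always enough; inconclusive means probably only some replicates passing the limit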;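 further: agonist challenge used bursicon conditioned medium at about half maximal strength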
# TROY NFkB inh – TROY signaling inhibition. Q293 LMP1-TROYcd NF-kB luciferase reporter, 4 h. inhibition, % at 10 µM. 0.98% of 360,000 active. AID 1347056;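 active means compounds whose plate-normalised and pattern-corrected inhibition of the luciferase reporter signal at the single screening dose is 50% or more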
# * = called active by the depositor; ? = inconclusive; . = no result shown; ! = not active in a repeat. Only some compounds are listed: those with a hit (about 2.6% of all), similar ones and a draw of the others.
SMILES,CF NFkB block,EWS-Fli inh,TWEAK-Fn14 inh,KKLEB cytotox,LGR2 antag,TROY NFkB inh
Cc1sc2ncnc(N3CCN(S(=O)(=O)c4ccccc4)CC3)c2c1C,9.1,.,74.0*,-5.0,.,4.5
CO[C@@H]1CN(C)C(=O)c2cc(NS(C)(=O)=O)ccc2OC[C@@H](C)N(C(=O)C2CCCC2)C[C@H]1C,.,-25.9,.,.,-8.9,.
CCn1nnc(NC(=O)c2ccc([N+](=O)[O-])o2)n1,67.9*,7.6,7.3,0.0,20.1,-13.6
C[C@@H]1CN([C@H](C)CO)S(=O)(=O)c2ccc(C#CC3(O)CCCC3)cc2O[C@@H]1CN(C)C(=O)c1ccncc1,.,-2.7,.,.,2.5,.
CCOC(=O)c1c[nH]c(=S)n(-c2ccccc2)c1=O,-5.8,12.0,-4.1,-5.0,-0.6,-4.0
CC=Cc1ccc2n(c1=O)C[C@H]1[C@H](CO)[C@@H](C(=O)Nc3ccc(-c4ccccc4)cc3)N(CCC)[C@@H]21 (mixture of isomers),.,7.3,.,.,16.9,.
O=C1C(Cl)=C(NCCCO)C(=O)c2ccccc21,8.2,.,-23.4,-8.0,.,-26.1
Cc1ccc(-n2c(O)c(C=Nc3ccc4c(c3)OCO4)c3ccccc3c2=O)cc1C,30.1,.,12.4,-37.8,.,63.3*
COc1ccccc1CN1C(=O)c2ccccc2[C@@]2(Cc3ccccc3N(CCN3CCOCC3)C2=O)[C@@H]1c1ccc(CO)cc1,.,3.6,.,.,.,.
Cc1c(C(=O)c2no[n+]([O-])c2C(=O)c2cnn(C)c2C)cnn1C,63.0*,.,25.1,-26.8,.,-4.2
CO[C@@H]1CN(C)C(=O)c2ccc(NS(=O)(=O)c3ccc(-c4ccccc4)cc3)cc2OC[C@H](C)NC[C@H]1C,.,0.4,.,.,10.5,.
O=C(c1ccncc1)N1C[C@H]2[C@@H](c3ccccc31)[C@H](CO)N2C(=O)c1ccncc1,.,1.4,.,.,-5.0,.
Cc1cccc(C)c1NC(=O)CN(C)C(=O)Cc1cccc(C(F)(F)F)c1,-18.5,2.6,54.7*,2.2,-1.4,27.9
O=C(N/N=C/c1cccc([N+](=O)[O-])c1O)c1cccs1,0.5,69.0*,45.3,8.4,-1.4,-44.5
CC(=O)c1ccc(NC(=S)Nc2cccc3ccccc23)cc1,-5.5,-11.3,33.1,-10.8,-7.2,72.4*
C[C@@H]1CCCCO[C@@H](CN(C)C(=O)Nc2cccc3ccccc23)[C@H](C)CN([C@@H](C)CO)C(=O)c2cc(NC(=O)Cc3ccccc3)ccc2O1,.,-0.7,.,.,5.4,.
Cc1cc(C)c(C)c(S(=O)(=O)N2CCN(C(=O)c3cc(=O)[nH]c4ccccc34)CC2)c1C,36.7,.,53.6*,-16.9,.,7.3
O=C(C/C=N/OCc1ccc(Cl)cc1)c1cnc(-c2ccccc2)s1,-3.5,.,10.3,3.4,-2.0,38.0
CCOC(=O)c1cnc(-n2nc(C)cc2C)nc1Nc1ccc(O)cc1,-8.7,38.3,30.4,16.6,4.2,50.8*
C[C@H](CO)N1C[C@H](C)[C@@H](CN(C)CC2CCCC2)Oc2ncc(C#CCc3ccccc3)cc2C1=O,.,-6.6,.,.,-2.3,.
COC(=O)c1ccc(CNC(=O)c2ccc3c(c2)OCCO3)cc1,15.1,-1.1,78.9*,8.3,10.8,-34.6
Cc1ccc(C)c(N=Nc2ccc(O)c3ncccc23)c1,-20.7,.,81.4*,8.4,52.0*,77.9*
Cc1ccc2oc(C(F)(F)C(F)F)cc(=O)c2c1,8.2,2.4,12.8,-15.1,-19.4,3.5
COc1ccc(N=[N+]([O-])c2ccc(OC)cc2)cc1,-17.5,?,62.3*,-16.2,71.7*,-6.3
Cc1ccc(-n2c(-c3ccc(Br)cc3)c[n+]3c2CCc2ccc4cccnc4c2-3)cc1,19.7,.,-58.7,-51.9*,32.1,43.6
SMILES,CF NFkB block,EWS-Fli inh,TWEAK-Fn14 inh,KKLEB cytotox,LGR2 antag,TROY NFkB inh
C[C@@H]1CN([C@H](C)CO)S(=O)(=O)c2ccc(-c3ccccc3F)cc2O[C@H]1CN(C)Cc1ccncc1,.,59.7*,.,.,-13.8,.
Oc1ccccc1/C=N/NC(=S)NCCc1ccccc1,-19.0,-20.1,93.5*,-13.0,-36.5,4.8
CCC(=O)N1CC2(C1)[C@H](c1ccc(-c3ccccc3C)cc1)[C@@H](CO)N2C(C)=O,.,1.4,.,.,-3.6,.
COc1cc(/C=C(\C#N)c2nc3ccccc3s2)cc([N+](=O)[O-])c1O,-7.8,-16.4,27.2,16.0,0.3,17.9
C[C@@H]1CCCCO[C@@H](CN(C)S(=O)(=O)c2ccc(Cl)cc2)[C@H](C)CN([C@@H](C)CO)C(=O)c2cc(NC(=O)CCC(F)(F)F)ccc2O1,.,-9.8,.,.,4.0,.
C/C(=N\Nc1cccc2cccnc12)c1ccc(N)cc1,-1.4,-85.5,49.8,2.3,-37.2,61.7*
C[C@@H]1CN([C@H](C)CO)C(=O)c2cc(NS(=O)(=O)c3cn(C)cn3)ccc2O[C@@H]1CN(C)S(=O)(=O)c1ccccc1,.,4.8,.,.,4.1,.
CCn1c(C)cc(C(=O)COC(=O)c2ccccc2[N+](=O)[O-])c1C,5.0,.,105.3*,-66.8*,.,89.9*
C[C@H](CO)N1C[C@H](C)[C@@H](CN(C)S(=O)(=O)c2ccc(Cl)cc2)Oc2ccc(NC(=O)CCC(F)(F)F)cc2CC1=O,.,4.5,.,.,12.9,.
O=C(/C=C\Nc1ccccn1)c1ccccc1,1.1,.,76.5*,-3.9,.,1.4
Cn1cnc(S(=O)(=O)N2C[C@H](O)COC[C@H]3O[C@H](CC(=O)NCc4cc(F)cc(F)c4)CC[C@@H]32)c1,.,3.5,.,.,-1.7,.
O=C(C[C@H]1CC[C@@H](NC(=O)C2CCC2)[C@@H](CO)O1)NCc1ccccc1Cl,.,-2.6,.,.,6.4,.
Cn1nccc1C(=O)Nc1ccc2c(c1)OCCO2,-11.1,-22.5,74.4*,0.9,24.0,55.7*
C[C@@H]1CCCCO[C@@H](CN(C)S(=O)(=O)c2ccccc2)[C@@H](C)CN([C@@H](C)CO)C(=O)c2cc(NC(=O)CCCN(C)C)ccc2O1,.,37.6,.,.,-9.2,.
Nc1ccc2nc(-c3ccccc3)sc2c1,-38.5,.,90.5*,-31.0,.,21.8
CO[C@@H]1CC[C@@H]2CCN(C)C(=O)[C@@H](C)[C@H](OC)CN(C)C(=O)c3cccc(C#N)c3OC[C@@H]1O2,.,-0.1,.,.,44.9,.
CC1CN(S(=O)(=O)c2ccc(NC(=O)c3cc(-c4ccccc4O)n[nH]3)cc2)CC(C)O1 (stereo not given),8.2,.,37.5,5.2,.,62.1*
Cc1cccnc1NC(=O)C1CC(=O)N(c2ccc3c(c2)OCCO3)C1 (stereo not given),11.4,-3.5,5.1,-8.9,-4.7,10.5
CCOC(=O)c1cc2c(=O)n3cccc(C)c3nc2n(CC2CCCO2)c1=NC(C)=O (stereo not given),-30.5,-2.8,91.9*!,-2.7,.,-19.8
CC1=NN(c2ccc(Cl)cc2)C(=O)C1C(c1cccc(O)c1)c1c(C)[nH]n(-c2ccc(Cl)cc2)c1=O (stereo not given),3.4,.,50.0*,-16.8,.,39.9
Cc1ccnc(NC(=O)c2ccc(OCC3CCCO3)cc2)c1 (stereo not given),2.7,69.9*,82.7*,-45.2,0.1,56.8*
